# Measurements reported in PubChem BioAssay (EPA / NIEHS).
# Where “and” joins values, the source holds several entries; their conditions need not be identical. Identical values can stand only once. Some compounds were tested as several samples or in several runs, with calls that do not always agree. Calls of active or inactive are those of the source. Rule for the calls: active = hit-call score of the fitted dose curve at least 0.9, where 1 is the maximum; inactive = score below 0.9.
# Experiment: BSK_SAg_Proliferation: Cell Proliferation Assessment in the BioMAP Diversity Plus: SAg Assay (AID 2283095);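 note: relative cell number as total protein by SRB absorbance in sub-confluent culture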
# Settings: primary human HUVEC with PBMC
# Summary of the method: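 HUVEC/PBMC co-culture, 96-well. TCA-fixed (10%), 0.1% SRB stain, A560 at 96 h. Protein content used as viability readout; bidirectional fitting vs DMSO control.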
Compound,AC50,outcome
C=CC(=O)OCC(F)(F)C(F)F,13.4 µM (active) and 6.25 µM (active),–
COP(=O)(O)OC,–,inactive
O=C(O)C(F)(F)C(F)(F)C(=O)O,–,inactive
O=C(O)C=CC(F)(C(F)(F)F)C(F)(F)F,–,inactive
O=C(O)C(F)(F)OC(F)(F)C(F)(F)OC(F)(F)F,–,inactive
COP(N)(=S)OC,–,inactive
CCCCN(CCCC)SN(C)C(=O)Oc1cccc2c1OC(C)(C)C2,9.37 µM (active),–
FC(F)(F)C(F)(C(F)(F)F)C(F)(F)C(F)(F)CC1CO1 (configuration not stated),–,inactive
CCOP(=S)(OCC)SCS(=O)(=O)CC,–,inactive
CC(C)Nc1ccc(Nc2ccccc2)cc1,0.0375 µM (active),–
CC(O)C(F)(F)C(F)(F)F (configuration not stated),–,inactive
CCN(CC)c1ccccc1,–,inactive
O=C(O)C(F)(OC(F)(F)C(F)(F)C(F)(F)F)C(F)(F)F (configuration not stated),–,inactive
ClC(Cl)c1ccccc1,–,inactive
Cc1ccc2c(c1N)C(=O)c1ccccc1C2=O,–,inactive
O=S1(=O)OCC2C(CO1)C1(Cl)C(Cl)=C(Cl)C2(Cl)C1(Cl)Cl (configuration not stated),–,inactive
O=P(Oc1ccccc1)(Oc1ccccc1)Oc1ccccc1,32.2 µM (active),–
OCC(F)(F)OC(F)(F)C(F)(F)OC(F)(F)C(F)(F)OC(F)(F)F,39 µM (active) and 21 µM (active),–
OCC(F)(F)OC(F)(F)C(F)(F)OC(F)(F)C(F)(F)OC(F)(F)CO,–,inactive
[N-]=[N+]=[N-],–,inactive
CSC(C)(C)C=NO,–,inactive
CCCCC(CC)COP(=O)(Oc1ccccc1)Oc1ccccc1 (configuration not stated),20 µM (active),–
CCCCc1ccccc1,–,inactive
CCOP(=S)(NC(C)C)Oc1ccccc1C(=O)OC(C)C (configuration not stated),–,inactive
CCCN(CCC)c1c([N+](=O)[O-])cc(C(C)C)cc1[N+](=O)[O-],14.7 µM (active),–
CCCCC(CC)COC(=O)c1c(Br)c(Br)c(Br)c(Br)c1C(=O)OCC(CC)CCCC (configuration not stated),–,inactive
CC(Cl)CN(C)C (configuration not stated),20 µM (active),–
COC(=O)C(F)(F)C(F)(F)OC(F)(C(F)(F)F)C(F)(F)OC(F)=C(F)F (configuration not stated),–,inactive

# Experiment: BSK_SAg_SRB: Viability Assessment in the BioMAP Diversity Plus: SAg Assay (AID 2283096);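 note: cells read one day after compound addition; hits may be either gain or loss of signal compared with DMSO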
# Settings: primary human HUVEC with PBMC
# Summary of the method: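 SRB absorbance at 560 nm served as the viability read-out. Cells (HUVEC plus peripheral blood mononuclear cells) were TCA-fixed and stained 24 h post-dosing; activity fitted in both directions against DMSO controls.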
Compound,outcome,AC50
C=CC(=O)OCC(F)(F)C(F)F,inactive,–
COP(=O)(O)OC,inactive,–
O=C(O)C(F)(F)C(F)(F)C(=O)O,inactive,–
O=C(O)C=CC(F)(C(F)(F)F)C(F)(F)F,inactive,–
O=C(O)C(F)(F)OC(F)(F)C(F)(F)OC(F)(F)F,inactive,–
COP(N)(=S)OC,inactive,–
CCCCN(CCCC)SN(C)C(=O)Oc1cccc2c1OC(C)(C)C2,–,24 µM (active)
FC(F)(F)C(F)(C(F)(F)F)C(F)(F)C(F)(F)CC1CO1 (configuration not stated),inactive,–
CCOP(=S)(OCC)SCS(=O)(=O)CC,inactive,–
CC(C)Nc1ccc(Nc2ccccc2)cc1,–,14.1 µM (active)
CC(O)C(F)(F)C(F)(F)F (configuration not stated),inactive,–
CCN(CC)c1ccccc1,inactive,–
O=C(O)C(F)(OC(F)(F)C(F)(F)C(F)(F)F)C(F)(F)F (configuration not stated),inactive,–
ClC(Cl)c1ccccc1,inactive,–
Cc1ccc2c(c1N)C(=O)c1ccccc1C2=O,inactive,–
O=S1(=O)OCC2C(CO1)C1(Cl)C(Cl)=C(Cl)C2(Cl)C1(Cl)Cl (configuration not stated),inactive,–
O=P(Oc1ccccc1)(Oc1ccccc1)Oc1ccccc1,–,29.3 µM (active)
OCC(F)(F)OC(F)(F)C(F)(F)OC(F)(F)C(F)(F)OC(F)(F)F,inactive,30 µM (active)
OCC(F)(F)OC(F)(F)C(F)(F)OC(F)(F)C(F)(F)OC(F)(F)CO,inactive,–
[N-]=[N+]=[N-],inactive,–
CSC(C)(C)C=NO,inactive,–
CCCCC(CC)COP(=O)(Oc1ccccc1)Oc1ccccc1 (configuration not stated),inactive,–
CCCCc1ccccc1,inactive,–
CCOP(=S)(NC(C)C)Oc1ccccc1C(=O)OC(C)C (configuration not stated),inactive,–
CCCN(CCC)c1c([N+](=O)[O-])cc(C(C)C)cc1[N+](=O)[O-],–,29.5 µM (active)
CCCCC(CC)COC(=O)c1c(Br)c(Br)c(Br)c(Br)c1C(=O)OCC(CC)CCCC (configuration not stated),inactive,–
CC(Cl)CN(C)C (configuration not stated),inactive,–
COC(=O)C(F)(F)C(F)(F)OC(F)(C(F)(F)F)C(F)(F)OC(F)=C(F)F (configuration not stated),inactive,–
